# Inconclusive results are not listed. A call without a number means that no potency is given here. Active and inactive are the calls of the source. Calls follow the shape of the full dose curve.
# Test: p53 small molecule agonists, cell-based qHTS assay with human liver microsomes (AID 1963577);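 also: p53 response element beta-lactamase reporter cells with liver microsomes plus NADPH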
# Conditions: HCT-116 p53RE-bla with human liver microsomes, ratio, 16 h; series mostly up to 66 µM
# Excerpt: National Center for Advancing Translational Sciences [NCATS]
# Division of Preclinical Innovation [DPI]
# U.S. Environmental Protection Agency [EPA]
# National Institutes of Environmental Health Sciences [NIEHS]
# National Toxicology Program [NTP]
# U.S. Food and Drug Administration [FDA]
# p53, a tumor suppressor protein, is activated following cellular insult, including DNA damage and other cellular stresses. The activation of p53 regulates cell fate by inducing DNA repair, cell cycle arrest, apoptosis, or cellular senescence. The activation of p53, therefore, is a good indicator of DNA damage and other cellular stresses. […] The activation of the reporter gene under culture conditions can be detected by fluorescence intensity.
# Tox21 Assay Protocol Summary:
# The p53RE-bla cells were dispensed at 4,000cells/3ul/well in 1536-well black-clear bottom plates. After the assay plates were incubated at 37 C, 5% CO2 incubator for 5 hours, 23 nL of compounds dissolved in DMSO, positive controls or DMSO only was transferred to the assay plate. Following compound addition, 3 uL of human liver microsomes (XenoTech, Kansas City, KS) at final concentration of 0.5 mg/mL and 1uL of Beta-Nicotinamide adenine dinucleotide 2-phosphate (NADPH) at final concentration of 0.5 mg/mL were transferred to the assay plate. The plates were incubated at 37 C for 16 hours. 1 uL of LiveBLAzer detection mixture was added to each well and the plates were incubated at room temperature in the dark for 2 h.
row,SMILES,Potency
1,c1ccc(CCNc2nc(-c3ccccc3)cs2)cc1,inactive
2,O=C(O)CCN(C1(C(=O)NO)CCCC1)S(=O)(=O)c1ccc(Oc2ccc(F)cc2)cc1,inactive
3,CCOC(=O)N1CCC(Nc2ccc(Cl)cc2N)CC1,inactive
4,O=C(Cn1ccnc1[N+](=O)[O-])NCCO,inactive
5,CC(CCc1ccc(O)cc1)NCCc1ccc(O)c(O)c1 (stereo not given),inactive
6,CCCCC(CC)COC(=O)c1ccccc1O (stereo not given),inactive
7,C[Si](C)(CCCN)O[Si](C)(C)CCCN,inactive
8,CC/C=C\CCOC(=O)c1ccccc1,inactive
9,O=C(CCCl)NCCc1ccccc1,inactive
10,CC(=O)CCCCn1c(=O)c2c(ncn2C)n(C)c1=O,inactive
11,c1cnc2c(n1)CCCC2,inactive
12,CC(C)NCC(O)c1ccc(NS(C)(=O)=O)cc1 (stereo not given),inactive
13,O=C(Nc1ccc2c(O)c(N=Nc3ccc(N=Nc4ccc(S(=O)(=O)O)cc4)cc3)c(S(=O)(=O)O)cc2c1)c1ccccc1,inactive
14,NNc1nc(-c2ccc([N+](=O)[O-])cc2)cs1,inactive
15,Nc1ccc(C(=O)OCC(O)CO)cc1 (stereo not given),inactive
16,CCC1C(=O)OCC1Cc1cncn1C (stereo not given),inactive
17,OC(CCN1CCCCC1)(c1ccccc1)c1ccccc1,inactive
18,CCCCCCCCCOC(=O)c1ccc(O)cc1,inactive
19,CCN(CC)c1ccc(C(=C2C=CC(=[N+](CC)CC)C=C2)c2ccc(S(=O)(=O)O)cc2S(=O)(=O)[O-])cc1,inactive
20,NS(=O)(=O)c1cc(C(=O)O)cc(N2CCCC2)c1Oc1ccccc1,inactive

row,SMILES,Potency
1,COC(=O)NN,inactive
2,O=C(Nc1ccc([N+](=O)[O-])cc1)Nc1ccc([N+](=O)[O-])cc1,inactive
3,CC(=O)c1ccc(C(C)=O)cc1,inactive
4,CC(=O)O[C@@H]1CC2CCC1(C)C2(C)C (stereo not given in full),inactive
5,CCN(CC)CCOC(=O)C(c1ccccc1)c1ccccc1,inactive
6,CC(C)(C)NSc1nc2ccccc2s1,inactive
7,C=COCC(C)C,inactive
8,CN1CCC(=C2c3ccccc3CC(=O)c3sccc32)CC1,inactive
9,CC(C)=CCC1=C(O)c2ccccc2C(=O)C1=O,inactive
10,O=C(O)c1cc(N=Nc2ccc([N+](=O)[O-])cc2)ccc1O,inactive
11,C=C(C)CCO,inactive
12,CN1C(=O)CC(c2ccccc2)C1=O (stereo not given),inactive
13,CC(O)c1ccccc1 (stereo not given),inactive
14,CC(=O)OCC(=O)[C@@]1(O)CCC2C3CCC4=CC(=O)CC[C@]4(C)C3[C@@H](O)C[C@@]21C (stereo not given in full),inactive
15,CCC1(C)NC(=O)NC1=O (stereo not given),inactive
16,CCN(CC)CCc1nc(-c2ccccc2)no1,inactive
17,O=C(O)P(=O)(O)O,inactive
18,COc1cc(-c2ccc(N=C=O)c(OC)c2)ccc1N=C=O,inactive
19,NCC1CCC(C(=O)Oc2ccc(CCC(=O)O)cc2)CC1 (stereo not given),inactive
20,C=CCOc1c(Br)cc(Br)cc1Br,inactive

# Reference: PubChem BioAssay (Tox21)
